This excerpt belongs to a sample that is enriched for hits.
KDM5B inh = inhibitors of human KDM5B histone demethylase; Q9UGL1; KDM5B demethylase, FDH-coupled NADH fluorescence (FDH is formaldehyde dehydrogenase); Potency, µM (series often up to 57.7 µM), actives largely listed as inhibitors; 220,000 compounds, 2.6% hits; active means well fitted inhibition curve with a large enough effect; further: nearly all actives have a fitted effect of over 70% in size
Target sequence (Q9UGL1 whole entry, looked up): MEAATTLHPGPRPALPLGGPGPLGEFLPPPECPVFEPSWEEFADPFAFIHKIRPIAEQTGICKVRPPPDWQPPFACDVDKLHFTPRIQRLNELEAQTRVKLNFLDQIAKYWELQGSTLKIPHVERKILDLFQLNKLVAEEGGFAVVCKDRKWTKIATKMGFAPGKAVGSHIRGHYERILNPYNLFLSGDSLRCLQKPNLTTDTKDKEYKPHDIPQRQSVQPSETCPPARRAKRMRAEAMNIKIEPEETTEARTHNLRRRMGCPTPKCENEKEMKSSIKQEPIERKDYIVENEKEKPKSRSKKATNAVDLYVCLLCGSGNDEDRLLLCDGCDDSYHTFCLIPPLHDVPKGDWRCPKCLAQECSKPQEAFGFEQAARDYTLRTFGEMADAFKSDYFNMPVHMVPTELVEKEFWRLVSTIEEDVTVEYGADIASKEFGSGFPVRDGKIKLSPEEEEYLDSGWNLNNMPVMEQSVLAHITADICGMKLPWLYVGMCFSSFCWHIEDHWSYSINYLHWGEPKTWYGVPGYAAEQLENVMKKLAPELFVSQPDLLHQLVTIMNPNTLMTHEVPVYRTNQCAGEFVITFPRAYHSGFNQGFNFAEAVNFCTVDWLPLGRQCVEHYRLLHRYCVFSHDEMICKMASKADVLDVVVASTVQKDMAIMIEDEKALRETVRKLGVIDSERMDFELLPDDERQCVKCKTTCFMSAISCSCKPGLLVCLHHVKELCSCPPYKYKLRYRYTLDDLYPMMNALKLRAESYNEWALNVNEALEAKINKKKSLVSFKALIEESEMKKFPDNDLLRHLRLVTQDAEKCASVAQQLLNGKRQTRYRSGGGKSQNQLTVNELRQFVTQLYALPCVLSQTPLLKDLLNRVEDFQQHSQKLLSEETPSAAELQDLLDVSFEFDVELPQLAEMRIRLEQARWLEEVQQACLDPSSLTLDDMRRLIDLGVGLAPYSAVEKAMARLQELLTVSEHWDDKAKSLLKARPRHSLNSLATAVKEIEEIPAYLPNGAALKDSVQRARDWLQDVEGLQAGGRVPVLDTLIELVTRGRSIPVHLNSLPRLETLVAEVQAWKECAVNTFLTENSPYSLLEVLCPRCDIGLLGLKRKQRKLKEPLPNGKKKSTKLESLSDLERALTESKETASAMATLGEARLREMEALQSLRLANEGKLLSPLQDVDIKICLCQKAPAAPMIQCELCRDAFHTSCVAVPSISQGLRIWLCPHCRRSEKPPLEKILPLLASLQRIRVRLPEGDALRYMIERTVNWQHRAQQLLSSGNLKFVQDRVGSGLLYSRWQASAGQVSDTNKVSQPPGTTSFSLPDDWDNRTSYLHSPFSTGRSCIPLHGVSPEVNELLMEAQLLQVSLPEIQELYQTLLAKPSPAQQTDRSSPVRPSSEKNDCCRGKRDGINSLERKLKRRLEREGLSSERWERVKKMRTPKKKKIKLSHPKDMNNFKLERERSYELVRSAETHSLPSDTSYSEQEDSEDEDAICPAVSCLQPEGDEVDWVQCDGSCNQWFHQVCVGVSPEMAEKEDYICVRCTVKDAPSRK
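Measured: NADH fluorescence change, 30 min, RT. System: KDM5BΔAP 200 nM final, H3K4me3 peptide, α-KG, Fe(II), ascorbate, NAD⁺ plus FDH, pH 7.5 HEPES. Compounds: titrated, 10 min pre-incubation with enzyme.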
A number is an active result; 0 = inactive.

SMILES | KDM5B inh
Cc1cn2nc(C(=O)NC3CCCC3)cc2c(N2CCCC2)n1 | 0
CCCNC(=O)c1c(C)oc2ccn(Cc3ccc(F)cc3)c(=O)c12 | 0
CN(C)C[C@@H]1CN(Cc2ccccc2)C[C@H]1NC(=O)c1cccn1C | 0
Cc1ccc(S(=O)(=O)CCC(=O)Oc2ccc(C(C)C)cc2)cc1 | 0
N#CC(C#N)=C(/C=C/c1ccc(OC(F)F)cc1)C1CC1 | 0
N#Cc1cnn2c(C(F)(F)F)cc(-c3ccccc3)nc12 | 0
O=C(CSc1ccnc(=O)[nH]1)NCc1ccc(F)cc1 | 0
COc1cccc(-c2cnc3[nH]cc(CC(N)=O)c3c2)c1 | 35µM
O=C(c1ccccc1)N(Cc1ccco1)Cc1cccs1 | 0
COc1ccc(CN2CCc3nc(C(C)C)nc(-c4ccc(O)cc4)c3CC2)cc1 | 0
O=C(Cn1ncc2ccccc2c1=O)Nc1ccc(F)c(F)c1 | 0
O=C(NCC1CNCCOC1)c1ccc2nc(-c3ccc(F)cc3)cn2c1 (centres undefined) | 28µM
COc1ccc(N2CC(c3noc(-c4ccccc4OC)n3)CC2=O)cc1 (centres undefined) | 0
CN1C(=O)C(CC(=O)NCC2CCN(Cc3cccc(F)c3)CC2)=C2CCCCC21 (centres undefined) | 0
Cc1ccccc1NC(=O)Cn1nnc2sc3c(c2c1=O)CC(C)(C)OC3 | 0
Cc1noc(C)c1S(=O)(=O)Nc1cccc(C(F)(F)F)c1 | 0
Cc1cc(C(=O)NCCCOC(C)C)c2c(C3CCCN3)noc2n1 (centres undefined) | 50µM
CCOCCCn1c(=NC(C)=O)c(C#N)cc2c(=O)n3cccc(C)c3nc21 | 0
CC(C)(CC(=O)O)CC(=O)N1C[C@@H]2C[C@H](C1)c1ccc(-c3cccc(C(F)(F)F)c3)c(=O)n1C2 | 28µM
Cc1nn(-c2ccc(C(F)(F)F)cc2)c(C)c1[C@@H]1C=C[C@@H](NC(=O)CCC(=O)O)C1 | 0
COCC1(CNCc2cccc(OC)c2)C[C@@H](O)[C@@H](O)C1 (some centres undefined) | 0
Cc1cccc(-n2nc(C)c(CCC(=O)NC3CC3)c2Oc2ccccc2)c1 | 0
COc1ccc(CCC(=O)N[C@H]2[C@@H]3CCO[C@@H]3[C@@H]2C2CCCC2)cc1OC | 0
CC(=O)N1CCC(C(=O)NCCOc2cccc(C)c2)CC1 | 0
O=C(Nc1cccc(Cl)c1)C1CN(c2cccc(Cl)c2)C(=O)N1 (centres undefined) | 0
SMILES | KDM5B inh
COC[C@@H]1CN(c2ncccn2)C[C@H]1C(=O)NCC(F)(F)F | 20µM
COc1cccc(-c2cc(C(=O)O)cc(S(=O)(=O)N3CCSCC3)c2)c1 | 0
CCOCCOC1CCN(C(=O)COc2ccccc2)CC1 | 0
O=C(c1ccc(-c2cnco2)cc1)N1Cc2ccccc2C(O)C1 (centres undefined) | 0
COC(=O)c1scc(-c2ccccc2)c1S(=O)(=O)Nc1ccc(C)c(Cl)c1 | 0
Cc1cc(Br)ccc1NC(=O)CN(C)C(=O)Cc1csc(-c2ccc(F)cc2)n1 | 0
CCN(CC)CCNC(=O)CCc1cc2cc(OC)ccc2[nH]c1=O | 28µM
COCc1ccc(C(=O)N2CCN(Cc3ccccc3)CC(O)C2)s1 (centres undefined) | 0
CCOC(=O)c1cnc2ccc(OCC)cc2c1Nc1cc(Cl)c(OC)cc1OC | 0
Cn1c(=O)c2c(nc(SCC(=O)Nc3ccc(OC(F)(F)F)cc3)n2Cc2cccc(C(F)(F)F)c2)n(C)c1=O | 0
CN(C)c1cccc(C(=O)N2CCC(c3n[nH]c(=O)n3-c3ccccc3)CC2)c1 | 0
CNC(=O)c1noc([C@@H]2CC(F)(F)CN2C(=O)C2CCCC2)n1 | 0
CSc1ncc(C(=O)N2CCN(c3ccc(F)cc3)CC2)c(C)n1 | 0
O=C(NC1CCCCCC1)C1CC(=O)N(c2n[nH]c3cccc(F)c23)C1 (centres undefined) | 32µM
N#Cc1ccc(C(=O)N2CCC3(CC2)CC(Cc2nc(C4CC4)no2)CCO3)cc1 (centres undefined) | 0
COc1ccc(CO[C@H]2COCCN(c3nc4ccccc4s3)C2)cc1 | 0
Cc1cccc(C(=O)Nc2cccc(OCc3cc(=O)n4cc(C)sc4n3)c2)c1 | 0
CCCCNC(=O)CC(c1cccc2c1OCO2)c1c[nH]c2c(CC)cccc12 (centres undefined) | 0
CC(NC(=O)CCOc1ccccc1)c1ccccc1 (centres undefined) | 0
COc1ccc(Cc2nc3nccc(-c4ccsc4)n3n2)cc1 | 0
CN1Cc2c(cc(N3CCOCC3)nc2-c2cccc(C(F)(F)F)c2)C1=O | 0
O=C(c1nc(-c2ccc(Cl)cc2)c2cnccn12)N1CCOCC1 | 32µM
Cn1nc(C(=O)OCC(=O)Nc2ccc(F)cc2F)c2ccccc2c1=O | 0
O=C(NC1CCCC1)C1CCCN(C2CCN(C3Cc4ccccc4C3)CC2)C1 (centres undefined) | 32µM
O=C(Cc1c[nH]c2ncc(-c3ccc(F)c(Cl)c3)cc12)NCc1cccnc1 | 32µM
SMILES | KDM5B inh
COc1ccc(N(Cc2cc3ccccc3[nH]c2=O)C(=O)c2cccc(Cl)c2)cc1 | 0
FC(F)(F)c1cccc2c(N3CCOC(C(F)(F)F)C3)ccnc12 (centres undefined) | 0
Cc1ccc(-c2nnn(CC(=O)N(c3ccccc3)C(C(=O)NC3CCCC3)c3ccncc3)n2)o1 (centres undefined) | 0
O=C(c1ccn[nH]1)N1CCC(c2noc(COc3ccc(F)cc3)n2)CC1 | 0
COc1ccccc1C(=O)N1CC(Oc2cccc(-c3nc(-c4ccccc4)no3)c2)C1 | 22µM
COc1ccc([C@H]2C[C@@H](O)[C@@H](O)[C@@H]2NCc2ccc(Cl)cc2)cc1 | 0
O=C(Cn1ccc2cc(S(=O)(=O)N3CCCCC3)ccc21)NCc1cccc(Cl)c1 | 0
CN(CCSc1ccc(Cl)cc1)Cc1nc2ccccc2c(=O)[nH]1 | 0
Cc1ccc(NC(=O)c2cc(S(=O)(=O)NCCc3ccc(Cl)cc3)ccc2F)cc1 | 0
O=C(CSc1ccc(-c2cccnc2)nn1)N1CCCCC1 | 0
CC(C)(C)NC(=O)Cn1nc2n(c1=O)CCN(Cc1cccc(Cl)c1)C2=O | 0
COCc1ccc2c(c1)c(OC(C)(C)C(=O)NCc1cnccn1)nn2CCC(C)C | 0
COC(=O)CNC(=O)c1nc(-c2ccc(F)cc2)c2ccccn12 | 40µM
COCCNC(=O)c1noc(-c2ccccc2F)n1 | 0
COc1cc(-c2ccnc3nc(-c4ccco4)nn23)cc(OC)c1OC | 25µM
CN1CCN(C(=O)c2ccnc(-c3nnc4ccc(N(C)C)nn34)c2)CC1 | 0
Cc1ccc(-c2nnn(CCC(=O)Nc3sc4c(c3C#N)CCCCC4)n2)cc1 | 0
CCCNC(=O)c1nnn(-c2ccc(C)cc2)c1CCC | 0
CN1C(=O)c2ccccc2Sc2ccc(NC(=O)COc3ccccc3)cc21 | 0
O=C(C1CC1)N1CCC(Cc2nc(-c3ccccc3)n[nH]2)C1 (centres undefined) | 0
CC(=O)N1CCC(c2nn(-c3ccc(F)cc3)c(=O)[nH]2)CC1 | 0
Nc1n[nH]c(CNc2cc(-c3ccc(F)cc3)nc3ccnn23)n1 | 28µM
CCN(CC)CC[C@H]1CN(C(=O)Nc2ccccc2)CC[C@H]1CC(=O)O | 0

Bioassay records deposited in PubChem by National Center for Advancing Translational Sciences (NCATS).
